“And” between values parts separate entries of the source, which are not always exact repeats. Identical values can stand only once. The campaign covered roughly 5,500 compounds. About 2,000 (36%) were called active. Another 18% or so got no clear call; they are omitted. No stated cut-off is given here; in the data, active means normalized growth mostly below about 0.91 (no sharp cut-off); inconclusive means no clear call, values can overlap the other calls; inactive means mostly above about 0.92. The list shows a part of the results.
Experiment: chemical genetic growth profiling, strain panel (AID 1159580);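 further: tested at 20 µM; growth read once vehicle control cultures reached saturation at 30 °C; 1 = growth at the plate median or of vehicle wells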
Details: S. cerevisiae deletion strains, growth OD

Measured: normalized growth

Cc1ncc([N+](=O)[O-])n1CCO
inactive: locus YAL013W, strain DEP1, stronger effect = lower value 0.989 | locus YAL021C, strain ccr4, stronger effect = lower value 0.983 | locus YAL026C, strain drs2, stronger effect = lower value 1 | locus YAL030W, strain snc1, stronger effect = lower value 0.971 | locus YBL061C, strain skt5, stronger effect = lower value 0.98 | locus YBR009C, strain hhf1, stronger effect = lower value 1.01 | locus YBR021W, strain FUR4, stronger effect = lower value 0.998 | locus YBR023C, strain chs3, stronger effect = lower value 0.976 | locus YBR171W, strain sec66, stronger effect = lower value 0.982 | locus YBR229C, strain ROT2, stronger effect = lower value 0.944 | locus YBR231C, strain swc5, stronger effect = lower value 0.999 | locus YBR279W, strain paf1, stronger effect = lower value 0.975 | locus YCL011C, strain gbp2, stronger effect = lower value 0.945 | locus YCL016C, strain dcc1, stronger effect = lower value 0.968 | locus YCL029C, strain bik1, stronger effect = lower value 0.986 | locus YCL061C, strain MRC1, stronger effect = lower value 0.992 | locus YCL069W, strain vba3, stronger effect = lower value 0.985 | locus YCR088W, strain abp1, stronger effect = lower value 0.974 | locus YDL005C, strain med2, stronger effect = lower value 0.968 | locus YDL035C, strain GPR1, stronger effect = lower value 0.967 | locus YDL040C, strain nat1, stronger effect = lower value 0.98 | locus YDL074C, strain BRE1, stronger effect = lower value 1.02 | locus YDL101C, strain DUN1, stronger effect = lower value 0.977 | locus YDL134C, strain PPH21, stronger effect = lower value 0.978 | locus YDL185W, strain tfp1, stronger effect = lower value 0.983 | locus YDL192W, strain arf1, stronger effect = lower value 0.978 | locus YDR001C, strain nth1, stronger effect = lower value 0.965 | locus YDR069C, strain doa4, stronger effect = lower value 0.981 | locus YDR101C, strain arx1, stronger effect = lower value 1.01 | locus YDR137W, strain rgp1, stronger effect = lower value 0.967 | locus YDR150W, strain NUM1, stronger effect = lower value 0.956 | locus YDR159W, strain sac3, stronger effect = lower value 1.02 | locus YDR162C, strain NBP2, stronger effect = lower value 0.968 | locus YDR195W, strain ref2 0.982 | locus YDR297W, strain sur2, stronger effect = lower value 0.974 | locus YDR318W, strain mcm21, stronger effect = lower value 0.999 | locus YDR334W, strain swr1, stronger effect = lower value 0.941 | locus YDR335W, strain msn5, stronger effect = lower value 0.971 | locus YDR388W, stronger effect = lower value 0.997 | locus YDR392W, strain spt3, stronger effect = lower value 0.956 | locus YDR502C, strain sam2, stronger effect = lower value 0.98 | locus YEL003W, strain gim4, stronger effect = lower value 0.989 | locus YEL037C, strain rad23, stronger effect = lower value 0.976 | locus YEL061C, strain CIN8 (second series), stronger effect = lower value 0.975 | locus YEL061C, strain CIN8, stronger effect = lower value 0.979 | locus YER015W, strain faa2, stronger effect = lower value 0.982 | locus YER016W, strain bim1, stronger effect = lower value 0.984 | locus YER110C, stronger effect = lower value 0.965 | locus YER111C, strain swi4, stronger effect = lower value 0.981 | locus YER155C, strain BEM2 (second series), stronger effect = lower value 1.03 | locus YER155C, strain BEM2, stronger effect = lower value 1.01 | locus YER167W, strain BCK2, stronger effect = lower value 0.988 | locus YFR010W, strain ubp6, stronger effect = lower value 0.981 | locus YGL078C, strain dbp3, stronger effect = lower value 0.973 | locus YGL086W, strain mad1, stronger effect = lower value 0.982 | locus YGL167C, strain pmr1, stronger effect = lower value 0.984 | locus YGL173C, strain kem1, stronger effect = lower value 0.981 | locus YGL227W, strain vid30, stronger effect = lower value 0.981 | locus YGL240W, strain doc1, stronger effect = lower value 0.993 | locus YGL248W, strain PDE1, stronger effect = lower value 0.976 | locus YGL253W, strain hxk2, stronger effect = lower value 0.977 | locus YGR078C, strain PAC10, stronger effect = lower value 0.98 | locus YGR135W, strain pre9, stronger effect = lower value 0.991 | locus YGR229C, strain SMI1, stronger effect = lower value 0.998 | locus YGR252W, strain gcn5, stronger effect = lower value 0.904 | locus YHR013C, strain ard1, stronger effect = lower value 0.948 | locus YHR027C, strain rpn1, stronger effect = lower value 0.962 | locus YHR030C, strain SLT2, stronger effect = lower value 0.985 and 1.07 | locus YHR079C, strain IRE1 (second series), stronger effect = lower value 1.01 | locus YHR079C, strain IRE1, stronger effect = lower value 1.05 | locus YHR094C, strain hxt1, stronger effect = lower value 0.99 | locus YHR129C, strain ARP1, stronger effect = lower value 0.994 | locus YHR142W, strain chs7, stronger effect = lower value 0.933 | locus YHR200W, strain rpn10, stronger effect = lower value 0.997 | locus YIL066C, strain RNR3, stronger effect = lower value 0.97 | locus YIL073C, strain SPO22, stronger effect = lower value 1.01 | locus YIL125W, strain kgd1, stronger effect = lower value 0.989 | locus YIR030C, strain dcg1, stronger effect = lower value 0.983 | locus YJL092W, strain hpr5, stronger effect = lower value 0.985 | locus YJL095W, strain BCK1 (second series), stronger effect = lower value 0.98 | locus YJL095W, strain BCK1, stronger effect = lower value 1.02 and 1.04 | locus YJL115W, strain asf1, stronger effect = lower value 0.958 | locus YJL129C, strain trk1, stronger effect = lower value 0.968 | locus YJL134W, strain LCB3, stronger effect = lower value 0.978 | locus YJL154C, strain vps35, stronger effect = lower value 0.963 | locus YJL164C, strain tpk1, stronger effect = lower value 0.996 | locus YJL166W, strain qcr8, stronger effect = lower value 0.96 | locus YJL168C, strain set2, stronger effect = lower value 0.993 | locus YJL187C, strain SWE1 (second series), stronger effect = lower value 0.985 | locus YJL187C, strain SWE1, stronger effect = lower value 0.981 | locus YJR043C, strain POL32, stronger effect = lower value 1.02 | locus YJR066W, strain TOR1, stronger effect = lower value 1.01

From PubChem BioAssay AID1159580 (chemical genetic matrix, 2015)
